GSH bead fluor: compound fluorescence on glutathione beads, profiling panel, artefact control, biophysical, 488/530 nm, flow cytometry | GSH beads flow cytometry, compound fluorescence 488/530 nm; hits give high values | fluorescence (KMESF) at 10 µM | 0.25% of 190,000 active; in the data active means fluorescence above about 89;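 further: glutathione beads carrying GST-tagged Bcl family fusion proteins plus one bare bead set; values are compound well signal with DMSO vehicle wells as background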
RGS7-Gao: RGS7-Galphao binding modulators, primary screen, biochemical, multiplexed bead flow cytometry; Guanine nucleotide-binding protein G(o) subunit alpha (Homo sapiens), P09471; actives lie on both sides; binding response (% of control), % at 10 µM; 0.35% of 220,000 active; AID 1439, 2008; in the data active means binding response below about 49% or above about 150%; inconclusive means no clear call, values can overlap the other calls; inactive means in between;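 further: fluorescent Galphao held in activated GDP-AlF4 state binding bead-coupled RGS7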
Target sequence (P09471 whole entry, looked up): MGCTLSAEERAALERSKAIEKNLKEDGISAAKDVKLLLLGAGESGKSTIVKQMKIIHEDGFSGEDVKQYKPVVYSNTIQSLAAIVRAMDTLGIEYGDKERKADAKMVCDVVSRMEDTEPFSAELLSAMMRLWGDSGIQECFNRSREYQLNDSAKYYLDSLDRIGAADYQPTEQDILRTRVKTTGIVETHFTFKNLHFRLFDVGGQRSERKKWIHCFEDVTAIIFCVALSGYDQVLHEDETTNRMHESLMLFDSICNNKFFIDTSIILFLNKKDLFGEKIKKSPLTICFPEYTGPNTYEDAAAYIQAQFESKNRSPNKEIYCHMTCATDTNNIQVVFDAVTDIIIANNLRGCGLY
Avidin fluor: green autofluorescence of compounds with avidin beads – biophysical, 488/530 nm, flow cytometry, artefact control, profiling panel | compound fluorescence 488/530 nm; hits give high values | fluorescence (KMESF) at 10 µM | 0.38% of 220,000 active; in the data active means fluorescence above about 47
RGS4-Gao reg: modulators of RGS4 binding to Galphao, primary screen, biochemical, multiplexed bead flow cytometry; AID 1415, 2008; 0.33% of 220,000 active; binding response (% of control), % at 10 µM; actives lie on both sides; in the data active means binding response below about 49% or above about 150%; inactive means in between;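 further: fluorescent Galphao activated with aluminum fluoride binding bead-coupled RGS4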
RGS8-Gao reg: RGS8-Galphao binding modulators, primary screen, biochemical, multiplexed bead flow cytometry | Guanine nucleotide-binding protein G(o) subunit alpha (Homo sapiens), P09471 | 0.34% of 220,000 active | actives lie on both sides | response (percent of control binding), % at 10 µM; in the data active means response below about 60% or above about 140%; inactive means in between;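 further: Galphao activated as the GDP aluminium fluoride complex binding bead-coupled RGS8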
RGS16-Gao HTS: modulators of RGS16 binding to Galphao, primary screen, biochemical, human proteins, multiplexed bead flow cytometry. bead-based flow cytometry RGS16-Galphao binding, fluorescence; actives lie on both sides. AID 1441, 2008. Regulator of G-protein signaling 16 (Homo sapiens) + Guanine nucleotide-binding protein …. binding response (% of control), % at 10 µM. 0.38% of 220,000 active;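 further: Galphao activated by GDP with aluminum fluoride before binding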
Target sequence (O15492 whole entry, looked up): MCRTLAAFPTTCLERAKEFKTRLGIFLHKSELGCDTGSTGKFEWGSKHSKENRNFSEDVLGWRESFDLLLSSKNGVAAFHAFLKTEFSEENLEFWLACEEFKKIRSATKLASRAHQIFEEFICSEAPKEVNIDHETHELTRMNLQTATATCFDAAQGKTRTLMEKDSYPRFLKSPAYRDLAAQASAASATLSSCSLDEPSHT
Target sequence (P09471 whole entry, looked up): as the sequence (P09471 whole entry, looked up) above
RGS-Gao: modulators of RGS–Galpha-o binding, primary screen, biochemical, multiplexed beads, flow cytometry, RGS4/7/8/16/19; shares compounds with RGS16-Gao HTS; multiplexed bead flow cytometry; RGS4–Galpha-o binding response, % at 10 µM; 99% of 1,600 active;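 further: fluorescently labeled Galpha-o bound to GDP with aluminium fluoride binding biotinylated RGS beads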
Biotin-avidin: disruption of biotin probe capture by avidin, counter-screen for RGS protein interaction modulators, biochemical, flow cytometry, bead-based; shares compounds with RGS16-Gao HTS; streptavidin beads, fluorescein-biotin binding; inhibition, % at 10 µM; 1,700 tested, under 10 active; AID 1783, 2009;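 active means inhibition above 50%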;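 further: median green fluorescence of gated singlet beads compared with DMSO control wells; 0% = DMSO wells and 100% = complete loss of bead fluorescence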
RGS8-Gao confirm: RGS8-Galphao binding modulators, confirmation, biochemical, multiplexed bead flow cytometry, single concentration | shares compounds with RGS16-Gao HTS | binding response (% of control), % at 10 µM | 3% of 1,700 active | bead-based flow cytometry RGS8-Galphao binding, fluorescence; actives lie on both sides; in the data active means binding response below about 72% or above about 130%; inactive means in between;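 further: Galphao activated as GDP AlF4 complex before binding bead RGS8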
RGS7-Gao confirm: RGS7-Galphao binding modulators, confirmation, biochemical, multiplexed bead flow cytometry, single concentration. shares compounds with RGS16-Gao HTS. bead-based flow cytometry RGS7-Galphao binding; actives lie on both sides. response (percent of control binding), % at 10 µM. 7.8% of 1,700 active. AID 1837, 2009; in the data active means response below about 75% or above about 130%; inactive means in between;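 further: fluorescent Galphao activated with GDP and aluminum fluoride binding bead-coupled RGS7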
RGS16-Gao single: modulators of RGS16-Galphao protein binding, confirmation, biochemical, single concentration, multiplexed bead flow cytometry | shares compounds with RGS16-Gao HTS | bead-based flow cytometry; actives lie on both sides | response (% of control binding), % at 10 µM | 4% of 1,700 active; in the data active means response below about 74% or above about 130%; inactive means in between;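 further: Galphao activated as the GDP aluminium fluoride complex binding bead-coupled RGS16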
RGS4-Gao single: modulators of RGS4-Galphao protein binding, confirmation, biochemical, single concentration, multiplexed bead flow cytometry; shares compounds with RGS16-Gao HTS; actives lie on both sides; binding response (% of control), % at 10 µM; 4% of 1,700 active; in the data active means binding response below about 74% or above about 130%; inactive means in between
RGS19-Gao single: regulators of RGS19-Galphao binding, confirmation, biochemical, single point, multiplexed bead flow cytometry; AID 1841, 2009; 5% of 1,700 active; response (percent of control binding), % at 10 µM; shares compounds with RGS16-Gao HTS; bead-based flow cytometry RGS19-Galphao binding; actives lie on both sides; in the data active means response below about 50% or above about 160%; inactive means in between;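 further: 100% = no compound control and 0% = blank background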
* hit, by the source's call; i = inactive; ? = inconclusive; . = no result shown; [ ] = remark or other dose. An excerpt weighted towards active compounds, which were near 1.2% of everything screened. Unless noted, how the calls were made is not given here.

SMILES	GSH bead fluor	RGS7-Gao	Avidin fluor	RGS4-Gao reg	RGS8-Gao reg	RGS16-Gao HTS	Biotin-avidin	RGS8-Gao confirm	RGS7-Gao confirm	RGS16-Gao single	RGS4-Gao single	RGS19-Gao single	others
Nc1ccc2oc3ccc(N)cc3c(=O)c2c1	8	-13.3*	0	5.6*	44.4*	53.6	3.0	104.2	103.6	105.8	110.0	105.5
Cc1ccc2cc3cc(C(=O)N4CCN(Cc5ccccc5)CC4)sc3nc2c1	231*	162.0*[activator]	69*	171.7*[activator]	124.0	193.2*[activator]	-0.5	99.4	94.5	97.0	95.1	90.0
O=C(CCNc1ccc(F)cc1)c1ccco1	11	104.8	6	104.2	100.9	104.4	.	.	.	.	.	.
C=CCN(c1cccc(C(F)(F)F)c1)S(=O)(=O)c1cccc(C(=O)OCC(=O)Nc2ccccc2)c1	11	98.7	13	96.6	107.1	132.4	.	.	.	.	.	.
Clc1ccc(OCc2noc(-c3ccsc3)n2)c(Cl)c1	.	?	3	104.8	103.9	103.7	.	.	.	.	.	.
Cc1ccc(S(=O)(=O)N2CCOCC2)cc1NC(=O)CNCC1CCCCC1	13	?	10	101.6	100.7	101.5	.	.	.	.	.	.
Oc1ccc(N=Nc2n[nH]c(-c3ccccc3)n2)cc1	12	87.2	7	91.2	81.7	13.9*	0.8	95.3	55.8*	72.5*	71.9*	35.1*	RGS-Gao=91.2*
COc1ccc(Nc2ccc(S(=O)(=O)N3CCCCCC3)cc2[N+](=O)[O-])cc1	9	.	7	104.5	102.7	106.7	2.5	90.1	88.0	88.8	91.4	78.0
Cc1nnc(SCC(=O)N2CCN(c3ccccc3)CC2)n(N)c1=O	19	98.0	6	102.6	100.4	100.6	.	.	.	.	.	.
O=C(NCc1ccccc1)C1CCC1	12	95.6	6	95.9	86.1	13.9*	0.4	97.9	94.6	97.0	98.4	97.4	RGS-Gao=95.9*
Cn1c(SCC(=O)c2ccccc2)nnc1-c1cccc(N)c1	47	77.2	-2	59.6	88.7	-92.5*	-1.3	103.7	107.7	106.0	105.5	104.7	RGS-Gao=59.6*
O=C(COc1cccc2ccccc12)N1c2ccccc2CCc2ccccc21	16	101.6	32	101.7	98.9	101.8	.	.	.	.	.	.
COc1cc(/C=N/NC(=O)c2ccc(-n3cccc3)cc2)ccc1O	11	16.0*	-1	15.8*	14.2*	-85.9	-1.1	97.2	100.0	96.3	96.9	85.9
COc1ccc(/C=C\C(=O)NCc2ccc3c(c2)cc(C)n3C)cc1OC	15	79.3	4	79.4	70.8	22.9*	.	.	.	.	.	.	RGS-Gao=79.4*
Cc1cc(C)c(C2=NOC3C4CCC(C4)C23)c(C)c1 (configuration not stated)	20	94.3	10	100.5	100.3	99.9	.	.	.	.	.	.
Oc1ccc(Cc2ccc(Cl)cc2)c(O)c1	.	?	4	106.9	105.8	107.4	.	.	.	.	.	.
O=C(Cn1cnc2ccccc21)N/N=C/C(Br)=C/c1ccccc1	12	97.4	9	101.6	100.5	104.5	.	.	.	.	.	.
Cc1cc(NC(=O)CN2C(=O)NC3(CCC(C)CC3)C2=O)no1 (configuration not stated)	10	23.1*	-1	24.2*	22.8*	-10.2	i	98.6	99.9	100.0	103.8	100.6
Cc1ccc(N=N/C(=C\O)C(=O)c2ccc(Cl)cc2)cc1	6	44.9*	15	42.2*	59.4*	43.3	-1.6	99.1	98.5	101.9	102.0	110.7
O=c1c(-c2ccccc2)c1-c1ccccc1	70	103.1	7	99.8	98.5	98.9	.	.	.	.	.	.
O=c1[nH]c(SCc2nc3c(cnn3-c3ccccc3)c(=O)[nH]2)nc2ccccc12	9	99.4	18	101.0	98.9	101.5	.	.	.	.	.	.
[O-]c1c[n+](-c2ccc(-[n+]3cc([O-])on3)cc2)no1	19	94.5	10	97.6	96.7	97.9	.	.	.	.	.	.
CN1C(=O)CSc2ccc(NC(=O)N3CCC(N4CCCCC4)CC3)cc21	59	109.9	4	109.4	127.4	278.5*[activator]	-4.7	97.6	64.4*	77.1	76.7	64.9	RGS-Gao=109.4*
C/C(=N/NC(=O)c1cc(O)c(O)c(O)c1)c1ccc([N+](=O)[O-])cc1	9	6.2*	0	21.3*	8.8*	-2.4*	-0.4	81.5	76.1	83.2	89.7	82.5
CC(C)CN1C2CCCC1CC(NC(=S)NCc1ccco1)C2 (configuration not stated)	24	95.8	5	96.3	97.6	97.3	.	.	.	.	.	.
